# MOR-DOR inv ag – inverse agonist of human OPRM1-OPRD1 heterodimerization; P35372+P41143; hit rate 0.21% among 340,000; inhibition, % at 9.3 µM; cell-based MOR-DOR heterodimer luminescence, inverse agonism; in the data active = inhibition above about 22%, passing the limit was not always enough;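 also: 0% = cells with DMSO and 100% = wells without cells with DMSO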
# MOR-DOR ag – OPRM1-OPRD1 heterodimerization agonism; cells, luminescence; P35372+P41143; hit rate 0.3% among 340,000; AID 504326; activation, % at 9.3 µM; in the data active = activation above about 18%;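 also: 0% = vehicle-treated cells and 100% = reference agonist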
# HTR5A inv ag – inverse agonist of human HTR5A in OPRM1-OPRD1 counter-screen | P47898 | HTR5A cell line, luminescence, inverse agonism | inhibition, % at 9.3 µM | hit rate 0.083% among 340,000; in the data active = inhibition mostly above about 23%, no sharp cut-off; inactive = mostly below about 18%;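 also: 0% = cells with DMSO and 100% = no-cell wells with DMSO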
# Target sequence (P47898 whole entry, looked up): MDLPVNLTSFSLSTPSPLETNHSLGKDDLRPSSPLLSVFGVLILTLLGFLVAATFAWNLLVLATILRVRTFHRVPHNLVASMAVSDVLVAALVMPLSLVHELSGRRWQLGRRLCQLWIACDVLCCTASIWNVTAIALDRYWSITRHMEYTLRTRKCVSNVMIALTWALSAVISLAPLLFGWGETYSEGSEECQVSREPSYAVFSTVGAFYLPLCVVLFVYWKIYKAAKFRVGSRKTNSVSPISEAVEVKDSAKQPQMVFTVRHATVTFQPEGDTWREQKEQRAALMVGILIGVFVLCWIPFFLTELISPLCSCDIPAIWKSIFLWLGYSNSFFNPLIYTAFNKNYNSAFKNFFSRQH
# HTR5A ag ctr – activates human HTR5A in OPRM1-OPRD1 agonist counter-screen; hit rate 0.61% among 340,000; P47898; activation, % at 9.3 µM; HTR5A agonist assay, luminescence, cell-based; in the data active = activation mostly above about 9.5%, no sharp cut-off; inactive = mostly below about 7.6%;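 also: 0% = cells with vehicle only and 100% = reference agonist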
# MOR-DOR inv conf – OPRM1-OPRD1 heterodimer inverse agonism, confirmation. shares compounds with MOR-DOR inv ag. hit rate 20% among 580. AID 504900. cells expressing OPRM1/OPRD1 heterodimer, luminescence. inhibition, % at 9.3 µM; in the data active = inhibition above about 32%;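 also: 0% = cells with DMSO and 100% = wells lacking cells with DMSO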
# HTR5A inv count – HTR5A inverse agonism, opioid heterodimer counter-screen; shares compounds with MOR-DOR inv ag; AID 504914; inhibition, % at 9.3 µM; HTR5A-expressing cells, luminescence; 580 tested, under 10 active; call rule not given here;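 also: 0% = cells with DMSO and 100% = no-cell wells with DMSO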
# * = called active by the depositor; i = inactive; x = no result given. Hits are enriched below; roughly 1.1% of the tested compounds scored in any of these assays.
SMILES,MOR-DOR inv ag,MOR-DOR ag,HTR5A inv ag,HTR5A ag ctr,MOR-DOR inv conf,HTR5A inv count
COc1cc(C(=O)OCC(=O)NC(N)=O)cc(CN2C(=O)c3ccccc3C2=O)c1OC,3.7,-0.8,-3.9,1.1,x,x
Cn1nnc(NC(=S)NC(=O)c2ccco2)n1,24.0,-5.4,20.0,-6.1,x,x
CCN(CC)CC(C)(C)C(=O)/C=C/c1ccc(/C=C/C(=O)C(C)(C)CN(CC)CC)cc1,43.4*,-8.9,5.6,-1.5,-1.6,23.8
CCC(=O)NCCn1c(C)cc2ccccc21,-1.1,0.2,-17.0,5.6,x,x
CCOC(=O)c1c(NC(=O)CC(C)C)sc(C(C)=O)c1C,-32.1,5.5,-26.6,5.5,x,x
F[B-](F)(F)c1cncc2ccccc12,14.4,-3.1,-5.7,1.5,x,x
CC(C)c1c(O)ccc2c1CC[C@H]1C(C)(C)CCC[C@]21C,-46.7,8.6,-22.0,6.2,x,x
Cc1cc(C)c(S(=O)(=O)Cc2ccccc2)c(OC(C)C)n1,0.5,-0.1,-19.6,5.0,x,x
CN(C)S(=O)(=O)c1ccc(C(=O)OCC(=O)Nc2ccc3c(c2)OCO3)cc1,1.5,-0.4,-1.8,0.7,x,x
CC1=C(C)CC2C(C1)C(=O)c1ccc(Br)cc1S2(=O)=O (stereo unspecified),58.2*,-10.1,-15.1,5.1,56.4*,3.9
O=C(CNS(=O)(=O)c1ccccc1)OCC(=O)c1cccc([N+](=O)[O-])c1,61.3*,-11.6,13.8,-7.7,17.4,5.2
COc1cccc(/C=C/C(=O)OCC(=O)c2ccc(S(=O)(=O)N3CCCCC3)cc2)c1OC,31.3*,-5.7,13.4,-5.3,-32.3,17.0
Cc1cc(C)c(C(=O)CC2(O)C(=O)Nc3ccccc32)cc1C (stereo unspecified),2.5,-0.4,22.0,-8.7,x,x
O=c1[nH]cnc2c1ccn2C1OC(CO)C(O)C1O (stereo unspecified),14.7,-2.9,17.7,1.1,x,x
COc1ccc(N=C2C(=O)Nc3ccccc32)cc1,50.1*,-9.4,7.8,-1.9,19.6,-15.1
Cn1cc(/C=C2\SC(=O)NC2=S)c2ccccc21,28.1*,-5.7,11.8,-3.5,8.8,0.2
CCN(C(=O)COC(=O)c1cc(S(=O)(=O)N2CCOCC2)ccc1F)C1CCS(=O)(=O)C1 (stereo unspecified),9.7,-2.0,4.0,6.5,x,x
CCOc1ccc(N=C2C(=O)N(CN3CCOCC3)c3ccccc32)cc1,66.8*,-16.1,15.6,-4.9,49.2*,-9.3
Cc1ccc(C(=O)COC(=O)CNC(=O)Cc2ccccc2)cc1,19.1,-3.5,-19.3,1.8,x,x
COC(=O)c1[nH]c(=O)c2ccccc2c1O,42.3*,-10.1,12.2,-4.9,-151.7,-7.5
CCOC(=O)[C@@H]1[C@H]2COc3ccccc3[C@H]2N2C(=O)N(c3ccc(Cl)cc3)C(=O)[C@]12C,1.2,-0.2,-3.8,-5.6,x,x
CCOC(=O)C1=C(COC(=O)Cc2ccccc2)NC(=O)NC1C (stereo unspecified),13.8,-2.7,7.5,0.8,x,x
COc1ccc(N=Cc2[nH]c3ccccc3c2O)cc1,29.9*,-4.2,22.1,1.1,-69.6,4.4
Nc1nc(SCc2ccccc2)c2ncn(C3CCCO3)c2n1 (stereo unspecified),6.9,-1.4,-0.5,0.1,x,x
Cc1cc(C)nc(NNS(=O)(=O)c2c(F)cc(F)cc2Br)n1,31.4*,-8.1,-6.6,2.6,-93.3,-37.3
SMILES,MOR-DOR inv ag,MOR-DOR ag,HTR5A inv ag,HTR5A ag ctr,MOR-DOR inv conf,HTR5A inv count
COc1cc(-n2nc(C)c3c2OC(N)=C(C#N)C3c2ccccc2)c(Cl)c(Br)c1O (stereo unspecified),34.2*,-8.1,10.1,-4.0,19.8,14.6
CCOCCCNC(=O)/C(C#N)=C/c1ccc(Cl)c([N+](=O)[O-])c1,-21.6,4.0,4.6,-2.5,x,x
CC(=O)Nc1ccccc1C(=O)C(=O)O,36.6*,-6.5,7.4,-2.9,-5.7,-3.6
Cc1ccc(NNC(=O)c2ccno2)cc1Cl,52.2*,-10.3,4.9,2.7,-40.3,-267.9
CC(=O)N(C)c1ccc(N=C2C(=O)Nc3ccccc32)cc1,56.7*,-12.7,12.3,-3.3,i,-3.1
Cn1nnc(NC(=S)NC(=O)c2cccc3c(Cl)cccc23)n1,31.4*,-5.9,14.6,-3.6,-12.7,16.5
COc1ccc(CNC(=S)Nc2ccc3nc(N4CCN(C)CC4)cc(C)c3c2)cc1,6.7,-1.2,-15.6,5.4,x,x
Cc1ccc2c(c1)C(=O)C(=O)N2Cc1ccc(F)cc1,38.8*,-6.7,5.1,-1.7,-27.9,-9.9
O=C(c1ccc(Cn2c(=O)[nH]c3ccccc3c2=O)cc1)N1CCN(c2ccccn2)CC1,2.0,-0.3,-35.8,12.2,x,x
Cc1ccc(C(=O)COC(=O)c2ccncc2)cc1[N+](=O)[O-],48.8*,-8.8,20.3,-2.8,29.5,14.7
Cc1cc(C(=O)OCC(=O)c2ccc(Cl)c([N+](=O)[O-])c2)c2cccc(C)c2n1,34.4*,-6.8,2.6,-1.9,-40.4,-8.7
O=C(CSc1nnc(-c2cccs2)n1C1CC1)NC1CCS(=O)(=O)C1 (stereo unspecified),11.8,-2.9,-21.9,7.9,x,x
O=[N+]([O-])c1c(NCCCO)cc(Sc2nc3ccccc3s2)c2nonc12,34.6*,-6.1,2.4,-5.0,29.9,12.2
CC(C)(C)c1ccc(C(=O)C2CCCN(C(=O)c3ccccn3)C2)cc1 (stereo unspecified),-2.9,0.6,-10.1,2.5,x,x
O=C(COC(=O)c1ccc(O)cc1)c1ccc(S(=O)(=O)N2CCCCC2)cc1,3.1,-0.7,7.3,-2.6,x,x
Cc1ccc(C(=O)COC(=O)CCC(=O)Nc2ccccc2Cl)cc1[N+](=O)[O-],45.1*,-8.9,6.0,-2.3,-8.6,-25.2
Cn1c(=O)c2c(nc(N3CCNCC3)n2Cc2cccc3ccccc23)n(C)c1=O,42.3*,-7.5,17.9,-6.7,4.5,23.0
Cc1ccc(C(c2sc3nc(C)nn3c2O)N2CC(C)OC(C)C2)cc1 (stereo unspecified),12.7,-2.2,12.8,4.2,x,x
O=C(Cc1ccccc1)OCC(=O)c1cccc([N+](=O)[O-])c1,52.2*,-12.7,0.7,-0.2,28.6,8.5
CN(C)c1nc(C(=O)Nc2ccccc2)nc(N(C)C)n1,5.5,-0.9,-1.1,2.3,x,x
Cc1nnsc1C(=O)NNc1ccc(C(C)(C)C)cc1,77.0*,-15.1,-9.8,1.7,-27.3,10.2
Cc1ccc(C(=O)COC(=O)CNC(=O)Cc2ccccc2)cc1[N+](=O)[O-],57.3*,-13.8,29.2,-6.0,-46.3,-24.5
C(=N\Nc1nc(Nc2ccccc2)nc(Nc2ccccc2)n1)/c1cccnc1,-13.8,2.8,8.2,-3.6,x,x
Cc1onc(-c2ccccc2)c1C(=O)N[C@@H]1C(=O)N2C1SC(C)(C)[C@@H]2C(=O)O (stereo partly specified),6.1,-1.1,10.6,-3.0,x,x
CCOC(=O)c1c(CSC(=N)N)n(C)c2cc(Br)c(OC(C)=O)cc12,5.8,-1.2,15.9,4.3,x,x
CCN(CC)C(=O)CN1C(=O)C(=O)c2ccccc21,38.1*,-7.6,2.7,-1.0,13.8,8.2
O=c1c2ccccc2nc2n1CCc1c-2[nH]c2ccccc12,-39.5,7.1,-28.9,14.2,x,x

# Source: PubChem
